Results filed as inconclusive are left out. Entries that show only a call come without a potency. Calls of active or inactive are those of the source. Calls follow the shape of the dose curve; as a rule, active = well fitted inhibition curve with a large enough effect; inconclusive = small, poorly fitted or top-dose-only effect; inactive = flat fitted curve, though single readings scatter.
Tested on: CRL-7250
Experiment: qHTS assay to identify novel small-molecules to repurpose for Merkel cell carcinoma treatment (AID 1296009); also: nearly all actives have a fitted effect of over 60% in size
Settings: MCC and control cell lines, CellTiter-Glo viability, 72 h; series mostly up to 92 µM
How it was run: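 CellTiter-Glo luminescence after 72 hr compound exposure at 37 degree celsius gave cell viability. Libraries NPC and MIPE were run as 8- and 11-point dose responses; RLUs normalized to DMSO (negative) and no-cell (cytotoxicity) controls.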

| Structure (SMILES) | Potency |
| --- | --- |
| COc1cc(C2Oc3c(OC)cc(/C=C/C(=O)OC[C@H]4O[C@@H](OC(C)(C)C(=O)O)[C@H](O)[C@@H](O)[C@@H]4O)cc3C2CO)ccc1O (stereo partly specified) | inactive |
| O=c1ccn(C2OC(CO)C(O)C2O)c(=O)[nH]1 (stereo unspecified) | inactive |
| COc1ccc(C2Oc3c(OC)cc(CCCO)cc3C2COC2OC(CO)C(O)C(O)C2O)cc1OC (stereo unspecified) | inactive |
| COc1cc(C(=O)OC[C@@]2(O)CO[C@@H](O[C@H]3[C@H](Oc4ccc(O)cc4)O[C@H](CO)[C@@H](O)[C@@H]3O)[C@@H]2O)cc(OC)c1O | inactive |
| COc1c2c(c(C)c3c1C(=O)OC3)O[C@@]1(C)CC(O)C(C(C)(C)O)[C@](C)(CCC(=O)O)[C@H]1C2 (stereo partly specified) | inactive |
| CC(=O)OC1C(O)C(C)=C(CCC(C)CC(=O)O)C2(C)CCCC(C)(C)C12 (stereo unspecified) | inactive |
| NC(Cc1c[nH]c2ccccc12)C(=O)NC(CCC(=O)O)C(=O)O (stereo unspecified) | inactive |
| C=C1CC[C@H]2[C@@](C)(CCC(O)[C@@]2(C)CO)[C@@H]1C/C=C(/C(=O)O)C(O)CO (stereo partly specified) | inactive |
| O=C(Nc1ccccc1)N1CCN(Cc2ccc3ccccc3n2)CC1 | inactive |
| CO[C@@H]1CC[C@H](OC[C@]2(COC(=O)c3ccc(C)[nH]3)[C@H](OC(C)=O)CC[C@@]3(C)[C@@H]4CC=C(C)[C@@H](C5=C(O)C(=O)OC5O)[C@]4(C)CC[C@@H]32)O[C@H]1C (stereo partly specified) | inactive |
| CC1(C)CC[C@]2(C(=O)O[C@@H]3O[C@H](CO)[C@@H](O)[C@H](O)[C@H]3O)CC[C@]3(C)C(=CCC4[C@@]5(C)C[C@@H](O)[C@H](O)[C@@](C)(CO)C5[C@H](O)C[C@]43C)C2[C@@H]1O (stereo partly specified) | inactive |

Source: PubChem BioAssay (NCATS)
